Data taken from PubChem BioAssay AID795 (NMMLSC, 2007).
The whole screen tested about 24,000 compounds, of which about 130 (0.54%) were called active.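 Rule for the calls: active = side scatter shift above 30%; inactive = the rest.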 The sample as a whole holds a higher share of actives than the screen did.

test: inducers of granularity increase in LNCaP cells – cell-based, flow cytometry side scatter, primary screen (AID 795); details: LNCaP differentiation, 4 d, at 10 µM, stronger effect = higher value;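 note: androgen-responsive LNCaP prostate cancer cells in charcoal-stripped serum medium; percent of cells past a gate set so DMSO wells show 10% shift; higher shift means more granular cells and more differentiation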

SMILES | side scatter shift
COc1ccc(N=Cc2c(O)[nH]c3ccccc23)cc1OC | 15% (inactive)
CCOc1c(OC)cc(C2C(C#N)=C(N)Oc3n[nH]c(-c4ccncc4)c32)cc1OC (stereo not drawn) | 4% (inactive)
O=C(Nc1ccccc1C(F)(F)F)c1cc(-c2ccc(O)cc2)on1 | 5% (inactive)
CC(=O)Nc1cc2ccc(OC(C)=O)cc2oc1=O | 10% (inactive)
CCOC(=O)c1ccc2[nH]c(C)c(CN3CCN(C)CC3)c(=O)c2c1 | 10% (inactive)
CC(NC(=O)c1ccc(Cl)cc1)C(=O)N1CCCCC1 (stereo not drawn) | 5% (inactive)
O=C(CSc1nnc2ccccn12)c1ccccc1 | 3% (inactive)
COCCN1C(=O)c2oc3c(C)cc(C)cc3c(=O)c2C1c1cccc(O)c1 (stereo not drawn) | 3% (inactive)
COc1ccc(CCNC(=O)CSc2nnc(CNC(=O)c3cccs3)o2)cc1OC | 10% (inactive)
Cc1nnc(C)n1/N=C/c1ccc(C(C)C)cc1 | 18% (inactive)
O=C(NCCCN1CCOCC1)c1cc(-c2ccc(Cl)cc2)on1 | 8% (inactive)
CC1C=CCC2C(=O)N(c3cccc(C(=O)N4CCCCCC4)c3)C(=O)C12 (stereo not drawn) | 3% (inactive)
O=C(CCN1C(=O)c2ccncc2C1=O)Nc1ccc2c(c1)OCCO2 | 13% (inactive)
CCOC(=O)CNC(=O)CN1C(=O)CCSc2ccccc21 | 7% (inactive)
CCCC(=O)N1c2ccccc2NC2=C(C(=O)CCC2)C1c1ccc(F)cc1 (stereo not drawn) | 12% (inactive)
O=C(CSC1=Nc2ccccc2C2=NC(c3ccccc3)C(=O)N12)NCC1CCCO1 (stereo not drawn) | 8% (inactive)
O=C(COC(=O)c1ccccc1C(=O)c1ccccc1)c1ccco1 | 7% (inactive)
CCOC(=O)N1CCN(C(=O)c2ccc(S(=O)(=O)c3ccc(C)cc3)c(NC(C)=O)c2)CC1 | 8% (inactive)
COc1cccc(OCC(=O)Nc2ccccc2C(N)=O)c1 | 9% (inactive)
Cc1ccc(-n2nc3cc(Cl)c(NC(=O)c4ccco4)cc3n2)cc1 | 36% (active)
Cc1nc2nc(SCC(=O)NCc3ccco3)nn2c(C)c1Cc1ccccc1 | 4% (inactive)

SMILES | side scatter shift
Cc1cccc(C2c3c(n(C)c(=O)n(C)c3=O)N=C3c4ccccc4C(=O)C32)c1 (stereo not drawn) | 36% (active)
O=C(O)CCC(=O)Nc1ccc(N2CCOCC2)cc1 | 6% (inactive)
CCOC(=O)CSc1nc2c(c(=O)n(C)c(=O)n2C)n1Cc1ccccc1F | 11% (inactive)
O=C1N=C(N2CCOCC2)CS1 | 16% (inactive)
CC1(C)CC(=O)C=C(NCc2ccncc2)C1 | 6% (inactive)
CC1(C)CC(O)C(CCC(O)c2ccccc2)C(C)(C)N1 (stereo not drawn) | 5% (inactive)
COc1ccc(CC(=O)Nc2ccc(-c3nnc(-c4ccc(C)cc4)o3)cc2)cc1 | 37% (active)
CCOC(=O)Cn1c(N)c(C(=O)OC)sc1=S | 0% (inactive)
CCOC(=O)N1CCC(Nc2c(NCCN3CCN(c4cccc(Cl)c4)CC3)c(=O)c2=O)CC1 | 16% (inactive)
CC(=O)c1c(N)n(C)c(=O)n(C)c1=O | 0% (inactive)
CCOC(=O)C1CCCN(C(=O)Cn2ncc3c(=O)oc4ccc(C)cc4c32)C1 (stereo not drawn) | 5% (inactive)
Fc1cc(F)c2nc(N3CCOCC3)sc2c1 | 5% (inactive)
O=C(CSc1nc2ncccc2[nH]1)Nc1ccc2c(c1)OCCO2 | 3% (inactive)
Cc1ccc(NC(=O)c2nc[nH]c2C(=O)N2CCCCC2)c(C(=O)c2ccccc2)c1 | 14% (inactive)
O=c1ccn(Cc2ccccc2Cl)cc1 | 3% (inactive)
CC(CCc1ccccc1)NC(=O)c1ccc(Br)o1 (stereo not drawn) | 5% (inactive)
Cn1c(=O)c2c(nc(N3CCCCCC3)n2CC(=O)c2ccc(Br)cc2)n(C)c1=O | 21% (inactive)
Clc1ccc(Cn2ncc3c(NCc4cccnc4)ncnc32)cc1 | 11% (inactive)
OCc1nc(CO)n(Cc2ccccc2)n1 | 7% (inactive)
CCOC(=O)N1CCC(NC(=O)C(C)n2c3ccccc3c3cnn(C)c(=O)c32)CC1 (stereo not drawn) | 6% (inactive)
Cc1cc(=O)n(C)c(=O)n1CCCNc1ccccc1 | 9% (inactive)

SMILES | side scatter shift
CCn1c(=O)cc(SCC(=O)NCc2ccc3c(c2)OCO3)c2ccccc21 | 20% (inactive)
CCC(C)(C)n1nnnc1C(c1ccccc1OC)N1CCSCC1 (stereo not drawn) | 10% (inactive)
CC12CN3CC(C)(CN(C1)C3c1ccc(Cl)cc1Cl)C2=O (stereo not drawn) | 7% (inactive)
Cc1ccc(-c2nc(CS(=O)CC(=O)NC3CCCC3)c(C)o2)cc1 (stereo not drawn) | 7% (inactive)
COc1ccccc1NC(=O)CSc1nnc(Cc2cccn2C)n1-c1ccc(F)cc1 | 14% (inactive)
CCCC(=O)Nc1cccc(-c2cn3ccsc3n2)c1 | 3% (inactive)
Cc1ncn(C23CC4CC(CC(O)(C4)C2)C3)n1 | 9% (inactive)
CCN(CC)C(=O)c1sc(NC(=O)c2ccco2)c(C#N)c1C | 7% (inactive)
Cn1c2ccccc2c2c(C(=O)N3CCN(c4ccc(F)cc4)CC3)cn(C3CCCC3)c(=O)c21 | 1% (inactive)
CC(=O)N1CCc2cc(S(=O)(=O)Nc3ccccc3N3CCN(C)CC3)ccc21 | 15% (inactive)
COc1ccccc1CNC(=O)CCCNS(=O)(=O)c1cccc2nsnc12 | 4% (inactive)
CCOC(=O)c1cccc(NC(=O)CCc2c(C)nc3ncnn3c2C)c1 | 4% (inactive)
Cc1nc2ccc(NC(=O)N3CCC(c4ccccc4)C3)cc2nc1C (stereo not drawn) | 11% (inactive)
COc1ccc2c(CC(=O)Nc3nnc(C4CC4)s3)coc2c1 | 7% (inactive)
Cn1c(=O)cc(OCCCC(=O)N2CCN(Cc3ccc4c(c3)OCO4)CC2)c2ccccc21 | 12% (inactive)
Cc1ccsc1C(C(=O)NC1CCCCC1)N(C(=O)Cc1cccs1)C1CC1 (stereo not drawn) | 9% (inactive)
CCOc1ccc(C(=O)N(Cc2ccc(N(C)C)cc2)C2CCS(=O)(=O)C2)cc1 (stereo not drawn) | 12% (inactive)
COc1ccc(-c2nc(CS(=O)CC(=O)N3CCc4ccccc4C3)c(C)o2)cc1 (stereo not drawn) | 11% (inactive)
O=C1Nc2c(Br)cc(Br)cc2C1(O)N1CCOCC1 (stereo not drawn) | 13% (inactive)
O=C(COC(=O)C12CC3CC(CC(C3)C1)C2)NCc1ccco1 | 12% (inactive)
COc1ccc(NC(=O)C2CCCN(S(=O)(=O)c3cccc4cccnc34)C2)cc1 (stereo not drawn) | 6% (inactive)
